ABHD5 PLIN5 PPI – ABHD5-PLIN5 protein interaction inhibition. 0.78% of 360,000 active. inhibition, % at 4 µM. Split G. princeps luciferase complementation, luminescence, 4 h;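 active means inhibition above the mean inhibition across every tested compound plus 3 SD, cut at about 22% in these data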;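 further: 0% = DMSO only wells and the 100% control is not disclosed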
Target sequence (Q00G26 whole entry, looked up): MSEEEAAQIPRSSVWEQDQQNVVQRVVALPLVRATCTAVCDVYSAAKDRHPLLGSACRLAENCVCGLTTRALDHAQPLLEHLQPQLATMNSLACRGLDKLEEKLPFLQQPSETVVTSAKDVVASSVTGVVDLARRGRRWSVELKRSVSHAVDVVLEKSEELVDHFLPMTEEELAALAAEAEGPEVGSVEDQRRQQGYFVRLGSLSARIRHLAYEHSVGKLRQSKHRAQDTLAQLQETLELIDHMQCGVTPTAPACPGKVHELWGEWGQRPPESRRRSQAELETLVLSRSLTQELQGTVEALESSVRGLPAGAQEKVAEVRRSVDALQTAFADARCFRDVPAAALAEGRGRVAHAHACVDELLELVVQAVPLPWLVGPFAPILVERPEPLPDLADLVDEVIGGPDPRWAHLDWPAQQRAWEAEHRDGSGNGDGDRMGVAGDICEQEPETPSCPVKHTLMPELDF
Target sequence (Q8WTS1 whole entry, looked up): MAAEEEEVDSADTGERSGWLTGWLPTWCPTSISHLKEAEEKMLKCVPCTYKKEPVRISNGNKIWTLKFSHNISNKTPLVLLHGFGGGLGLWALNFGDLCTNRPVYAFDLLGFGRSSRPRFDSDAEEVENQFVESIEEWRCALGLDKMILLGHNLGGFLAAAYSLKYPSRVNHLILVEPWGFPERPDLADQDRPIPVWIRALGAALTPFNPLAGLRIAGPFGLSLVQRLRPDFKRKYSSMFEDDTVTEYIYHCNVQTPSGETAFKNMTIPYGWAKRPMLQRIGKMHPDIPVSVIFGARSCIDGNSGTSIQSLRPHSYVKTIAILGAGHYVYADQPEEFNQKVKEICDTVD
PRMT1 FP inh – blocks human protein arginine methyltransferase 1; Q99873; inhibition, % at 2.79 µM; recombinant PRMT1, activity-based probe fluorescence polarization; 1.3% of 370,000 active;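 active means inhibition above about 21% made by adding two undisclosed values, limit read from the data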
UHRF1 binding – UHRF1 methyl-DNA binding inhibition; Q96T88; UHRF1 binding to methylated oligo, TR-FRET; inhibition, % at 4.4 µM; 0.75% of 370,000 active; AID 687016; in the data active means inhibition above about 21%;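 further: UHRF1 SRA domain binding a hemimethylated CpG hairpin DNA probe; 0% = median of test compound wells and 100% = reference inhibitor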
MBD2 inh – blocks human MBD2 binding to methylated DNA; AID 686964; inhibition, % at 4.4 µM; Q9UBB5; 0.31% of 370,000 active; TR-FRET, MBD2 binding to methylated oligonucleotide; in the data active means inhibition above about 13%
rCAG RNA binder – molecules binding r(CAG) RNA repeats; AID 651821; 1.3% of 370,000 active; inhibition, % at 3 µM; r(CAG) RNA repeat, TO-PRO-1 dye displacement fluorescence;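 active means inhibition above the plate cutoff, the mean of all test compounds on that plate plus 3 SD, cut at about 35% in these data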;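 further: 0% = DMSO alone and 100% = 100 µM mitoxantrone as full dye displacement; higher means more dye released from RNA so lower well fluorescence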
LEDGF integ inh – blocks HIV-1 LEDGF/p75-dependent DNA integration; TR-FRET IN-LEDGF/p75 DNA integration, Eu/Cy5; inhibition, % at 3.7 µM; 0.64% of 370,000 active; AID 743269;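 active means inhibition above the screen-wide mean plus 3 SD, cut at about 13% in these data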;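 further: signal is the Cy5 over europium emission ratio at 671 and 618 nm; 0% = plate median of compound wells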
Numbers without * were called inactive; x = no result shown. Rows were chosen to be rich in hits. Some 4.1% of all compounds tested hit in one or more screens of this group.

SMILES	ABHD5 PLIN5 PPI	PRMT1 FP inh	UHRF1 binding	MBD2 inh	rCAG RNA binder	LEDGF integ inh
Cc1ccc(-n2c(SCC(=O)Nc3ccccc3-c3ccccc3)nnc2-c2ccco2)cc1	x	-2	0	2	1	0
Oc1ccc(N2CCN(Cc3cc4c(cc3Br)OCCO4)CC2)cc1	12	23*	-4	0	12	2
Cc1cc(NS(=O)(=O)c2ccc(NC(=O)Nc3cccc(Cl)c3)cc2)no1	-2	0	3	-2	68*	2
COc1ccccc1/C=C/C(=O)/C=C/c1ccccc1O	11	8	-1	-5	21	-1
O=C(O)c1cc(-c2cccc3ccccc23)nc2ccccc12	3	6	-1	-2	-1	-10
Cc1ccc(-c2cc(-c3ccccc3)nc(Cl)n2)cc1	-3	-1	-1	0	4	-1
CCOc1cccc(/C=N\NC(=O)c2cnccn2)c1O	x	-4	-1	0	2	-5
O=C(Nc1ccc(OC(=O)c2cccs2)cc1)c1ccco1	-1	1	24*	10	3	1
COc1ccc2ccccc2c1CN1CCN(c2ncc(Cc3ccccc3)cn2)CC1	x	2	2	2	3	-2
O=C(Cc1cccc2ccccc12)Nc1ccccc1C(=O)O	0	7	6	3	18	2
COC(=O)c1ccc(CN(c2ccccc2Cl)S(C)(=O)=O)cc1	-1	-5	30*	-5	-4	-4
COC(=O)C1=C(C)N(C)C(=NCc2cccc(C(F)(F)F)c2)NC1c1cccc(Cl)c1 (configuration not stated)	x	4	0	1	7	-3
Cc1ccnc(SCC(=O)c2ccc([N+](=O)[O-])cc2)n1	-1	3	8	5	0	-2
O=C(NC1CCCCC1)C(c1ccc(C(F)(F)F)cc1)n1c(=O)c(-c2ccccc2)nc2ccccc21 (configuration not stated)	-1	1	5	-1	1	-3
O=C(COc1ccccc1)NC(NC(=S)Nc1ccccc1C(=O)O)C(Cl)(Cl)Cl (configuration not stated)	-2	-1	1	1	39*	1
COc1ccc(CCNCC(O)Cn2c3ccccc3c3ccccc32)cc1OC (configuration not stated)	22*	-3	-1	-6	5	6
CN(C)c1ccc(NS(=O)(=O)c2cc(Cl)ccc2Cl)cc1	-1	15	-1	2	5	-1
C#CCOCCOCCOCCNc1nc(N2CCN(C(=O)CCCCCCCCCCNC(=O)[C@H](CCCCN)n3cc(C)nn3)CC2)nc(N2CCN(C(=O)CCCCCCCCCCNC(=O)[C@@H]([C@H](C)CC)n3cc(CCCCCN)nn3)CC2)n1	45*	x	x	x	x	x
COc1cc(NC(=S)N2CCN(c3ccccn3)CC2)c(OC)cc1Cl	-1	22*	3	3	-1	-9
O=C(N/N=C/c1ccc(F)cc1)c1ccccc1	-1	1	27*	-4	5	-5
COc1ccc(NC(=S)Nc2cccc(Cl)c2)cc1OC	-13	24*	3	-7	4	-5
O=C(Nc1ccc2nc(-c3ccco3)c(-c3ccco3)nc2c1)N1CCN(c2ccccn2)CC1	20	48*	4	4	44*	24*
Cc1cc(C(=O)NCc2ccco2)on1	8	24*	9	8	4	8
Cc1ccc(CN(Cc2ccco2)C(=S)NCC(=O)O)cc1	-5	5	22*	6	9	0
CCN(CC)C(=O)Oc1ccc2oc(=O)cc(-c3cc4cccc(OC)c4o3)c2c1	1	0	21*	4	6	-1
SMILES	ABHD5 PLIN5 PPI	PRMT1 FP inh	UHRF1 binding	MBD2 inh	rCAG RNA binder	LEDGF integ inh
O=C(N/N=C/c1cc([N+](=O)[O-])ccc1O)C12CC3CC(CC(C3)C1)C2	-4	2	1	0	0	0
Cc1ccc(C(=O)Sc2cccccc2=O)cc1	-3	45*	-12	-11	8	1
Cc1ccc(C(C)C)cc1OCC(=O)Nc1nnc(C2CC2)s1	2	-2	27*	4	3	1
CCOC(=S)SCC(=O)Nc1nc(-c2ccccc2)cs1	-13	26*	-4	-2	3	-3
Cc1ccc2nc(C3CCCCC3)c(Cc3ccccc3C(F)(F)F)n2c1	-8	1	6	5	0	-3
COc1ccc(-c2cc(-c3ccccc3)nc(Cl)n2)cc1OC	-3	-7	30*	-4	2	3
CN(C)S(=O)(=O)n1cc(/C=C(\NC(=O)c2ccccc2F)C(=O)N2CCCCC2)c2ccccc21	8	-2	24*	2	3	6
O=C(c1c(F)cccc1F)N1CCC(Oc2cccnc2)CC1	x	0	2	-3	0	2
CCC1CCc2c(c3ccccc3[nH]c2=O)O1 (configuration not stated)	5	0	-3	2	3	-1
O=S(=O)(c1ccc(Cl)nc1)N1CCc2ccccc21	3	1	42*	2	-2	1
Cc1ccc(/C=C2\C(=N)N3N=C(CC(=O)N4CCOCC4)SC3=NC2=O)o1	3	5	2	-5	24	8
COc1cc(-c2cc(C(=O)Nc3ccc(S(=O)(=O)Nc4ncccn4)cc3)c3ccccc3n2)cc(OC)c1OC	-3	-4	3	-5	5	0
COc1ccc(S[C@]2(C(=O)N3CCN(c4ncccn4)CC3)CC(=O)N(C(=O)c3ccccc3)[C@@H]2c2ccc(OC)cc2)cc1	x	24*	-1	-1	15	0
C=CCN1C(=O)[C@H](CC(=O)N2CCN(C(=O)c3ccco3)CC2)[C@@]2(C(=O)OCC)CCCC=C12	x	-1	-1	-1	1	2
Cc1cccc(NC(=O)[C@H]2CC(=O)O[C@@H]2c2ccccc2)c1C	x	-1	3	1	0	-4
N=c1c2c(ccn1Cc1ccccc1)Oc1ccc3ccccc3c1C2c1ccccc1 (configuration not stated)	x	-2	2	3	x	-4
COc1ccc(C(=O)/C=C/c2ccc(O)cc2)c(O)c1CC=C(C)C	-16	0	-1	-6	53*	1
CCOC(=O)C1=CN(Cc2cccc(F)c2)S(=O)(=O)N(CC)C1c1ccc(Br)cc1F (configuration not stated)	-5	-4	21*	13	2	12
COc1ccc(-c2nc3ccc(C)cn3c2Cc2ccsc2)cc1OC	-5	0	22*	10	5	-3
CCCCn1c(N)c(N(CCOC)C(=O)CSCc2ccccc2C)c(=O)[nH]c1=O	-1	0	33*	13	-4	7
